# Experimental data: ChEMBL document CHEMBL3433997, “St. Jude Leishmania screening dataset” (2016)
# Columns and labels:
# Assay type in all cases: functional
# [1] = target: Solute carrier family 2, facilitated glucose transporter member 1 (Homo sapiens) (UniProt P11166); test: ST_JUDE_LEISH: Cytotoxicity at 2uM final concentration against transgenic Leishmania Mexicana promastigotes LmGLUT1 that are glucose transport deficient and complemented with the human glucose transporter GLUT1. Activity is measured by DNA content using SYBR green in vitro
# Chain of Solute carrier family 2, facilitated glucose transporter member 1 (Homo sapiens) (P11166 whole entry): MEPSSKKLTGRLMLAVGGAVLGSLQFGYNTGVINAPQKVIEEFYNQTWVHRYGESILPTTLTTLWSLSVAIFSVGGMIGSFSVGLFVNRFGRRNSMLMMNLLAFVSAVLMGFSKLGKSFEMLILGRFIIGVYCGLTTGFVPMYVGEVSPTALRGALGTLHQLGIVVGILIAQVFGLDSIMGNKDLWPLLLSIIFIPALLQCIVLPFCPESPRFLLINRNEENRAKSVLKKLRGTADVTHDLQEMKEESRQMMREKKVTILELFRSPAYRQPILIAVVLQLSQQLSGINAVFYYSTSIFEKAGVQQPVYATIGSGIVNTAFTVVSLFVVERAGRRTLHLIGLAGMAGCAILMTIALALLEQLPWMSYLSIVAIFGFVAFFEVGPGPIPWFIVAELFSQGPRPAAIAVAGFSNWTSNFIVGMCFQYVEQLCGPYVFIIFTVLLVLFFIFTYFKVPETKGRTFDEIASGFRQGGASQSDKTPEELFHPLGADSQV
# [2] = target: Hexose transporter 1 (Plasmodium falciparum) (UniProt O97467); test: ST_JUDE_LEISH: Cytotoxicity at 2uM final concentration against transgenic Leishmania Mexicana promastigotes LmPfHT that are glucose transport deficient and complemented with the Plasmodium falciparum hexose transporter. Activity is measured by DNA content using SYBR green in vitro
# [3] = target: Glucose transporter (Leishmania mexicana) (UniProt O61059); test: ST_JUDE_LEISH: Cytotoxicity at 2uM final concentration against transgenic Leishmania Mexicana promastigotes LmGT2 that are glucose transport deficient and complemented with the L. Mexicana glucose transporter 2. Activity is measured by DNA content using SYBR green in vitro
Structure (SMILES),inhibition [1] [%],inhibition [2] [%],inhibition [3] [%]
CC(=O)Nc1nc(C(=O)Nc2cccc(-c3ccc(-c4nc5cc(F)ccc5[nH]4)cc3)c2)cs1,2.38,1.38,4.22
Cn1cnc(CCNC(=O)c2cccc(-c3cccc(-c4nc5cc(C(F)(F)F)ccc5[nH]4)c3)c2)c1,-1.68,1,-2.49
CC(C)NCC(O)COc1ccc(Cc2ccc(OCC(O)CNC(C)C)cc2)cc1 (stereo not drawn),-0.23,0.19,-0.55
CC(C)Nc1nc(NCCc2c[nH]cn2)nc(NCc2cccc3ccccc23)n1,-1.11,-0.07,-2.34
COc1cccc(Nc2nc(C)cc(Nc3cccc(C#N)c3)n2)c1,17.5,19.2,4.27
Cc1ccc(Cn2c(N3CCC(C(=O)NCc4cccs4)CC3)nc3ccccc32)cc1,1.76,2.67,7.85
CC[C@H](C)CNC(=O)c1cncc(-c2cccc(CN3CCC(N4CCCC4)CC3)c2)c1,-3.12,2.1,-0.34
COc1ccc(-n2cc(C(=O)c3cc(Br)ccc3O)cc(C#N)c2=O)cc1Cl,3.4,1.9,0.95
Cc1ccc(S(=O)(=O)n2nccc2-c2c(-c3ccc(Cl)cc3)noc2C)cc1,3.44,3.35,2.23
CNCc1ccc(CN(C)c2nc(N)c3cc(OC)c(OC)cc3n2)cc1,4.8,5.4,6.34
N#CN1CC[C@@H](NS(=O)(=O)Cc2ccc(Cl)c(Cl)c2)C1,5.72,4.08,4.15
Cc1ccccc1C1CCN(c2ccc(C(=O)Nc3ccc(F)cc3)cn2)CC1,4.93,-0.36,5.56
Cc1ccc(-c2cc(C(=O)Nc3ccc(S(=O)(=O)N4CCCCC4C)cc3)n[nH]2)c(O)c1 (stereo not drawn),-0.81,-0.31,-0.79
CC(C)C(=O)n1ncc2c3c(N)nc(N)nc3ccc21,-0.81,-1.08,-0.01
O=C(Nc1ccc(Cl)c(Cl)c1)Nc1ccc2c(c1)CCNCC2,-0.33,0.96,0.79
O=C(C=Cc1ccc(Cl)c(Cl)c1)NCCCCCN1CCC(CCNC(=O)/C=C/c2ccccc2)CC1,0.55,0.26,3.1
CC(Cc1ccc(NC(=O)c2ccc(CC(C)NCc3ccc(Cl)c(Cl)c3)cc2)cc1)NCCc1cccc(Cl)c1 (stereo not drawn),1.59,-0.71,-0.17
c1ccc(COc2ccc(Nc3ncnc4cnc(-c5ccc(CN6CCCCC6)o5)cc34)cc2)cc1,1.44,1.73,2.99
O=C(NCc1ccc(F)cc1)Nc1cccc(-c2ccc(-c3nc4ccccc4[nH]3)cc2)c1,1.76,0.3,-0.44
N#Cc1ccc(N2C[C@@H](OCc3ccccc3)C[C@H]2C(=O)NCCC(c2ccccc2)c2ccccc2)c2ccccc12,5.42,4.29,3.78
COc1ccc(Cl)cc1N1CCN(CCCNC(=O)c2ccc(-c3nc4cc(Cl)c(F)cc4[nH]3)cc2)CC1,2.81,2.7,3.92
Nc1cccc(CNCc2ccc(-c3cccc(-c4nc5ccccc5[nH]4)c3)cc2)c1,1.2,0.24,-0.54
Cc1ccccc1C1CCN(C2CCC(NC(=O)/C=C/c3cccc(Cl)c3F)CC2)CC1 (stereo not drawn),3.45,1.79,1.85
OC(CNc1ccnc(Nc2ccc(Cl)cc2)n1)c1ccc(C(F)(F)F)cc1 (stereo not drawn),4.91,4.91,2.64

Structure (SMILES),inhibition [1] [%],inhibition [2] [%],inhibition [3] [%]
CCNc1cc(C(=O)N[C@@H](Cc2cccc(Cl)c2)[C@H](O)CNC(C)CCCC(C)C)cc(N2CCCCS2(=O)=O)c1 (stereo partly drawn),-0.84,-1.5,-4.25
Oc1ccc(-c2ccccc2)cc1CNC1CCCCC1,2.86,0.92,2.38
CN(C)c1ccc2c(c1)Sc1cc(N(C)C)ccc1N2C(=O)CCCC(=O)O,5.15,1.94,-0.96
CC(=O)Nc1ccc(C(=O)Nc2cccc(-c3ccc(-c4nc5cc(C(F)(F)F)ccc5[nH]4)cc3)c2)cn1,2.59,-0.8,3.05
Cc1cccc2nc(-c3ccc(-c4ccc(CN5CCN(c6ccncc6)CC5)cc4)s3)[nH]c12,2.98,2.29,1.09
CC(C)CCNCC(O)Cn1c2ccc(Cl)cc2c2cc(Cl)ccc21 (stereo not drawn),0.18,0.29,0.33
Cc1cccc2nc(-c3cccc(-c4cccc(NC(=O)c5ccc(C(N)=O)cc5)c4)c3)[nH]c12,0.33,1.11,1.3
Cc1ccccc1C1CCN(C2CCC(NC(=O)/C=C/c3ccc(OC(F)(F)F)cc3)CC2)CC1 (stereo not drawn),-0.78,-1.35,0.34
O=C(NCc1cccc(F)c1)Nc1cccc(-c2cccc(-c3nc4ccccc4[nH]3)c2)c1,7.33,5.52,7.79
CCN(CC)CCCNc1cc[n+]([O-])c2cc3ccccc3cc12,-0.82,-2.45,-1.63
CN1CCC(NCc2cccc(-c3ccc(S(=O)(=O)NCCN4CCCC4)c(F)c3)c2)CC1,-1.49,-0.62,-0.34
Nc1ncc(-c2ccc(Cl)c(Cl)c2)c(N)n1,0.86,1.64,0.31
Cc1cc(N2CCCC2)nc(Nc2ccc(NC(=O)C3CCCC3)cc2)n1,-0.76,1.16,0.83
CC(C)c1ccc(C(NC(=O)C2CCCCC2)c2ccc3cccnc3c2O)cc1 (stereo not drawn),-0.43,-0.57,-1
COc1ccc2ncc(Cl)c([C@H](O)CN3CCC(NCc4cc5c(cn4)OCCO5)CC3)c2c1,11,7.96,6.66
CN1CCCC(CN2CCN(Cc3ccc(-c4cccc(-c5nc6ccccc6[nH]5)c4)cc3)CC2)C1 (stereo not drawn),3.67,2.47,3.47
Oc1ccc(-c2cncc(NCc3ccc(F)c(F)c3)c2)cc1,7.16,7.41,7.98
CCN(CC)C(=O)c1cccc(C=Cc2ccc(-c3c(C)[nH]c(C)c(Cl)c3=O)cc2)c1,2.65,2.83,1.56
C=CCN1C(=O)C(C(C)=O)=C(O)C1c1ccccc1 (stereo not drawn),-0.92,-4.02,0.66
NS(=O)(=O)Cc1cccc(-c2ccnc3ccc(-c4cccc(S(N)(=O)=O)c4)cc23)c1,3.2,0.84,1.72
COc1cc2c(cc1N1CC(C)NC(C)C1)N(C(=O)c1ccc(-c3ccc(-c4ncc[nH]4)cc3C)cc1)CC2 (stereo not drawn),2.21,1.1,3.39
COc1cccc(C2CCN(CCN3CCC(CNC(=O)c4ccc(-c5ccc(C(F)(F)F)cc5)cc4)CC3)CC2)c1,-0.53,1.07,1.17
O=C(Nc1cccc(CN2CCN(C(=O)c3cccc(Cl)c3)CC2)c1)c1cccs1,5.62,4.14,2.57
Cc1ccc(C(=O)Cn2nc(-c3ccc(C)c(S(=O)(=O)N4CCCCC4)c3)ccc2=O)cc1,8.67,12.3,6.75

Structure (SMILES),inhibition [1] [%],inhibition [2] [%],inhibition [3] [%]
CC1CCN(C(=O)C(Cc2c[nH]c3ccccc23)NS(=O)(=O)c2ccc(Cl)cc2)CC1 (stereo not drawn),0.31,1.31,-0.09
O=S(=O)(Nc1cccc(F)c1CNCc1ccccn1)c1ccc(Cl)c(Cl)c1,-1.4,0.71,-2.5
CCOc1cc(C(C)C)ccc1C1CCN(CCCCNC(=O)c2ccc(NC(=O)c3ccc(Cl)cc3)cc2)CC1,3.78,4.23,2.65
CCOC(=O)CCCOc1c(OC)cc(Cc2cnc(N)nc2N)cc1OC,-1.3,-0.68,-2.34
CCNCc1cccc(-c2ccc3ccnc(N)c3c2)c1,4.49,3.12,4.03
O=[N+]([O-])c1cccc(-n2nc(NCc3ccc(Cl)cc3)nc2-c2ccc(F)c(C(F)(F)F)c2)c1,1.19,2.33,0.17
CC(=O)Nc1ccc(OCCCCN(Cc2ccccc2OC(F)(F)F)c2ccc(C(F)(F)F)c(C#N)c2)c(Cl)c1,1.46,4.12,7.95
CCCCCCCC1CC(CC(=O)Nc2ccnc3ccc(OC)cc23)CN1 (stereo not drawn),1.6,0.43,0.67
CC(C)c1ccc(NC(=O)Nc2ccc(Cn3ncc(N4CCCNCC4)c(Cl)c3=O)cc2)cc1,1.52,1.29,-0.56
CN(C)c1nc(NN=Cc2cc(Cl)ccc2O)nc(Nc2ccc(F)cc2)n1,13,11,10.9
CCN(CC)CCNc1ccnc2ccc3ccccc3c12,1.6,6.78,2.97
Fc1cccc(Nc2nc(NCc3ccc(Cl)c(Cl)c3)nc(Nc3cccc(F)c3)n2)c1,11.7,13.6,7.17
CC(C)c1ccc(N(CC(=O)N/N=C/c2ccc(C(F)(F)F)cc2)S(=O)(=O)c2ccc(C(F)(F)F)cc2)cc1,4.88,2.56,3.25
Nc1ncc(-c2ccc3nccc(-c4ccncc4)c3c2)cc1S(=O)(=O)N1CCCCC1,12.9,11.3,7.55
CC1(C)NC(N)=NC(=N)N1OCCCOc1cc(Cl)ccc1Cl,13.6,13.5,13.6
Cc1onc(-c2ccccc2Cl)c1C(=O)Nc1cc(Cl)c(Cl)cc1Cl,3.43,5.64,4.95
Cc1ccc(-c2ccc3c(c2)C=C(C(=O)NCC2CCN(CC4CCN(C(=O)/C=C/c5ccc(Cl)c(Cl)c5)CC4)CC2)CCC3)cc1,1.1,0.59,-0.85
CCOc1c(CNCCCNc2nc3ccccc3[nH]2)cc(Br)cc1OC,2.6,-3.13,4.2
CC(C)C1=C[C@H]2C[C@]3(C4OCCO4)[C@@H]4CC[C@@H](C)[C@H]4C[C@@]2(C(=O)OCC2COCO2)[C@]13C(=O)OC(c1ccccc1)c1ccccc1 (stereo partly drawn),-1.18,-2.48,-1.79
CCC(C)c1cnc2nc(N)nc(N)c2c1C (stereo not drawn),1.18,1.66,2.42
O=C(/C=C/c1ccc(Cl)c(Cl)c1)NCCCCCN1CCCN(C(=O)Nc2ccc(C(F)(F)F)cc2)CC1,2.96,2.53,5.5
CN(C)Cc1ccc(-c2cc3c(-c4ccc(CN(C)C)cc4)ccnc3[nH]2)cc1,5.17,12.8,2.4
CC(C)CN(C)Cc1ccc(-c2ccc(-c3nc4ccccc4[nH]3)s2)cc1,-1.24,-0.64,-1.65
